Source: PubChem BioAssay
CHX counter: counter-screen for Shiga toxin inhibitors: cycloheximide protein synthesis inhibition; cell reporter, cycloheximide protein synthesis inhibition counterscreen; max response, %; 300,000 tested, 12% active; in the data active = max response mostly above about 13%, no sharp cut-off; inactive = mostly below about 14%; note: read at 38.3 µM for the half of the compounds with a filed dose; 0% is about no effect
LASV entry inh: inhibitors of Lassa virus binding or cell entry | Lassa virus pseudotype entry inhibition, cell reporter | Potency, µM (series often up to 37.9 µM), without a hit: top-dose activity change, negative = inhibition, hits mostly inhibitors | 300,000 tested, 1.2% active | AID 540256; calls by dose curve; tested in HEK293 cells; note: potency is the fitted concentration of half-maximal effect; % is set by controls: 0 for no effect and ±100 for the full control effect; nearly all actives have a fitted effect of over 50% in size
VACV mCherry inh: inhibitors of vaccinia virus infection (mCherry reporter signal) | Vaccinia virus mCherry reporter infection, fluorescence | Potency, µM (doses to about 36.5 µM), for inactives: at the highest dose activity change, negative = inhibition, most hits filed as inhibitors | 310,000 tested, 0.63% active | AID 720579; calls by dose curve; tested in A549 cells; note: potency is the fitted concentration of half-maximal effect; % is set by controls: 0 for no effect and ±100 for the full control effect; nearly all actives have a fitted effect of over 35% in size
MARV entry inh: Marburg virus entry inhibition. Potency, µM (titrated, usually from 37.8 µM), inactives show at the highest dose activity change, negative = inhibition, usual class: inhibitors. AID 540276. Marburg virus pseudotyped entry inhibition, cell reporter. 300,000 tested, 1.8% active; calls by dose curve; tested in HEK293 cells; note: potency is the fitted concentration of half-maximal effect; % is set by controls: 0 for no effect and ±100 for the full control effect
Vaccinia Venus: vaccinia inhibition (Venus reporter). Potency, µM (top dose mostly 36.5 µM), for the others: top-dose activity change, negative = inhibition, usual class: inhibitors. Vaccinia virus Venus reporter expression, fluorescence. AID 720580. 330,000 tested, 0.46% active; calls by dose curve; tested in A549 cells; note: potency is the fitted concentration of half-maximal effect; % is set by controls: 0 for no effect and ±100 for the full control effect; nearly all actives have a fitted effect of over 30% in size
Shiga toxin inh: Shiga toxin inhibition; Vero cells, Shiga toxin protein synthesis inhibition reporter; inhibition, % at 38.7 µM; 290,000 tested, 9.2% active; AID 2315; in the data active = inhibition mostly above about 28%, no sharp cut-off; inactive = mostly below about 43%; note: 0% is about no effect
Active calls of the source: *; i = inactive; ? = inconclusive; nt = no result given; [ ] = dose if it differs, or a comment. The entries come from a sample that favours hits as a whole.

SMILES	CHX counter	LASV entry inh	VACV mCherry inh	MARV entry inh	Vaccinia Venus	Shiga toxin inh
Cc1cccc(NC(=O)CSc2nnc3c4ccccc4n(C)c3n2)c1	nt	-5.6%[46.1 µM]	-2.4%	-24.2%[46.1 µM]	-2.7%	nt
CCc1cccc2c(C(=O)COC(=O)[C@@H]3CC(O)CN3S(=O)(=O)c3ccccc3[N+](=O)[O-])c[nH]c12 (stereo partly specified)	nt	-4.3%[46.1 µM]	?	-1.3%[46.1 µM]	-16.1%	nt
O=C(Nc1ccc(S(=O)(=O)Nc2ncccn2)cc1)c1cccnc1	58.8*	9.4%	-14.2%	?	-6.5%	113.7*
COC(=O)[C@]12C[C@@H]3CCN(C(=O)N[C@@H]1c1ccccc1)[C@@]32C	nt	?	nt	75.7%[14.2 µM]	nt	nt
COC(=O)c1noc(-c2ccc(C)cc2)n1	-1.4	-2.0%	nt	-15.2%	nt	-5.8
COc1cc(/C=C/c2nc(-c3ccccc3O)n[nH]2)cc(OC)c1OC	18.8	?	i	?	?	3.7
C/C(=N/OC(=O)c1cccc(Cl)c1)c1nccs1	-3.1	-2.8%	nt	7.8%	nt	-6.0
COc1ccc(CCN(C)C(=O)c2cc(-c3ccccc3)nc3ccccc23)cc1OC	-3.5	-3.8%	-2.3%	-16.4%	-12.8%	-11.9
Cc1c(C(=O)Nc2ccccc2)csc1-c1ccccc1	36.1*	?	-12.3%	?	-7.5%	39.9*
CCOc1cccc(CN2CCC(n3cc(C(=O)N4CCCCC4)nn3)CC2)c1O	nt	nt	-16.7%	nt	-8.0%	nt
CCCC(=O)Nc1ccc(NC(=O)c2ccco2)cn1	18.1*	12.1%	-16.1%	-6.5%	-7.3%	27.5*
O=C(Nc1ccc(OCC(=O)N2CCOCC2)cc1)c1cccc(Cl)c1	20.3	-4.1%	-13.3%	?	-6.2%	26.4*
O=C(Cc1cccs1)N/N=C/c1ccccc1	14.9	?	i	-4.7%[46.1 µM]	-8.5%	27.4
COc1ccc(-c2nnc(SCC(=O)NC(=O)NCc3ccco3)o2)cc1	9.4*	-1.1%	nt	?	nt	13.8
Cc1ccc(C(=O)c2cn(CC(=O)NC3CCCCC3)c3nc(C)ccc3c2=O)cc1	nt	-10.5%[46.1 µM]	-8.4%	nt	-7.8%	nt
CCc1ccc(Nc2n[n+](-c3ccccc3)c(-c3ccc(SC)cc3)s2)cc1	33.3*	nt	-13.3%	nt	-29.6%	34.2*
COc1ccc(/C=N/NC(=O)c2nonc2N)cc1OC	34.2*	5.9%	i	12.9%	-5.6%	80.0*
O=C(N/N=C/c1cc([N+](=O)[O-])ccc1O)c1ccncc1	-2.3	nt	nt	nt	nt	-5.6
Oc1[nH]c2ccccc2c1/C=N/c1nccs1	28.3*	-2.6%	4.6%	?	14.1%	50.7
O=C(COc1cccc2cccnc12)N/N=C/c1ccccc1O	8.6	?	2.51µM*	?	-26.9%	-0.8
COC(=O)N1[C@H](Cc2ccccc2)C=C[C@]1(C)C(=O)NCc1ccccn1	-0.1	?	i	26.8%	-12.0%	-5.1
O=C(OCCN1CCOCC1)c1ccc(Cl)cc1Cl	38.9*	nt	nt	nt	nt	47.5*
C/C(=N\NC(=O)c1ccc(C)cc1)c1c(C)[nH]n(-c2ccccc2)c1=O	29.6*	nt	nt	nt	nt	99.0
Cc1ccc(/C(O)=C2/C(=O)C(=O)N(CCN3CCOCC3)C2c2ccccn2)cc1 (stereo unspecified)	33.8*	-0.2%	i	-1.1%	1.6%	105.3*
O=C1N/C(=C/c2ccc(Br)s2)C(=O)N1c1ccccc1	16.0*	?	i	?	-17.7%	65.3*
SMILES	CHX counter	LASV entry inh	VACV mCherry inh	MARV entry inh	Vaccinia Venus	Shiga toxin inh
Cc1ccc(-c2nc3n(n2)Cc2ccccc2-3)cc1	19.6*	?	-2.6%	?	-19.3%	13.7
CCC(=O)Nc1ccc(Oc2ccc(NC(=O)CC)c(NC(=O)CC)c2)cc1	-3.6	nt	nt	nt	nt	17.0
Cc1ccccc1NC(=O)Cn1c(=O)n(CCC(=O)N2CCc3ccccc3C2)c(=O)c2ccccc21	nt	1.7%[46.1 µM]	-2.1%	10.6%[46.1 µM]	-3.1%	nt
CC1CN(C(=O)CCC(=O)NCCc2ccccc2)c2ccccc2O1 (stereo unspecified)	25.3*	nt	2.4%	nt	-6.0%	35.1*
CN(C)c1ccc(/C=C/C(=O)c2cccc(Br)c2)cc1	63.6*	1.1%	nt	4.4%	nt	127.1*
CCCc1ccc(-c2ccc(/C=C/C(=O)O)cc2)nc1	33.0	0.461µM*	-7.2%	0.231µM*	-5.0%	60.7*
CC(C)c1ccccc1OCC(=O)Nc1ccc2[nH]ncc2c1	6.7	?	-15.4%	-5.9%[46.1 µM]	-21.4%	0.3
COC(=O)[C@@]1(Cc2ccc(F)cc2)[C@H]2c3cc(C(=O)N(C)C)n(Cc4ccccc4)c3C[C@H]2CN1C(=O)c1ccccc1	-2.5	?	-25.0%	13µM*	?	-10.7
CCCCCCCCN1C(=O)[C@H](CC(=O)N2CCN(C(=O)OCC)CC2)C[C@@]2(C(=O)OCC)CCCC=C12	nt	nt	-14.9%	nt	-12.4%	nt
COc1ccc(-c2nc3ccccc3nc2-c2ccccc2)cc1	-1.5	6.4%	i	-18.8%[46.1 µM]	-9.6%	-11.0
Oc1ccc(N=Nc2ccc(Br)cc2)c(O)c1	48.0*	nt	-23.9%	nt	?	84.3*
Cc1ccc(NC(=O)CCC(=O)c2cccs2)c(Br)c1	35.9*	-0.9%[46.1 µM]	i	0.3%[46.1 µM]	-9.3%	115.1*
COc1cc(C=O)c(Br)cc1OCc1ccc(C)cc1	46.6*	6.1%	-10.6%	?	-0.8%	87.4*
Cc1ccc(NC(=O)NCC2CC2(Cl)Cl)cc1 (stereo unspecified)	30.5*	?	-12.7%	3.2%[46.1 µM]	3.0%	125.3*
CC1CCN(c2nc3c(S(=O)(=O)c4ccc(Cl)cc4)nnn3c3ccsc23)CC1	nt	-8.0%[46.1 µM]	-26.9%	nt	-29.3%	nt
COc1ccc(CC(=O)Nc2c(C(=O)N3CCN(c4ccccc4OC)CC3)oc3ccccc23)cc1OC	-2.4	?	-9.0%	?	-18.1%	-12.6
COc1ccc(-c2csc(NC(=S)NC(=O)c3ccc(S(=O)(=O)N(C)C)cc3)n2)cc1OC	2.8	nt	nt	nt	nt	5.2
Cc1cc(C)c(C)c(S(=O)(=O)N[C@@H](C)C(=O)OCc2cc(=O)n3cc(Br)ccc3n2)c1C	0.5	14.9%[46.1 µM]	i	-2.8%[46.1 µM]	-11.9%	-3.0
COc1ccccc1/C=C/C(=O)c1ccc(Cl)cc1	42.2*	3.6%	nt	12.7%	nt	83.1*
CCCCc1ccc(NC(=O)COC(=O)c2ccccc2OCC(=O)Nc2ccc(Br)cc2)cc1	nt	nt	-13.0%	nt	-16.3%	nt
